The values below come from PubChem BioAssay (Tox21).

Assay [1] is described as follows: qHTS assay to identify small molecule antagonists of the androgen receptor (AR) signaling pathway using the MDA cell line in the presence of 0.5 nM R1881 - cell viability counter screen (AID 1259242). Note: nearly all actives have a fitted effect of over 45% in size. Note: potency is the fitted concentration of half-maximal effect. The method in brief: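 Cytotoxicity toward MDA-kb2 cells is measured by CellTiter-Fluor live-cell protease fluorescence after 16 hr compound exposure at 37C in the presence of 0.5 nM R1881 stimulator.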

A short description of assay [2]: qHTS assay to identify small molecule HDAC inhibitors (AID 1259364). Note: top concentration of the series differs between compounds; nearly all actives have a fitted effect of over 45% in size. The method, boiled down: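 Homogeneous cell-based luminescent assay of endogenous class I/II HDAC activity; HCT-116 cells, 2 h compound exposure, 30 min HDAC-Glo development at RT.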
For orientation: Quantitative high-throughput screening tests each substance at several concentrations.

Assay [3] in a line: qHTS assay to identify small molecule HDAC inhibitors - cell viability counter screen (AID 1259365). Note: series mostly up to about 92 µM; nearly all actives have a fitted effect of over 50% in size. The method in brief: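 After overnight seeding at 1,500 cells per well, wild-type HCT-116 cultures took up compounds in DMSO for 2hr at 37 C. Viable cell content came from luminescence with CellTiter-Glo.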
Assay [4] in a line: qHTS assay to identify small molecule agonists of the sonic hedgehog signaling (Shh) pathway - cell viability counter screen (AID 1259366). Note: nearly all actives have a fitted effect of over 50% in size. Note: potency is the fitted concentration of half-maximal effect. The method in brief: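 Same-well cytotoxicity read. Gli1-Luc reporter 3T3 cells; compounds 24hr, 37C/5% CO2; CellTiter-Fluor fluorescence.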
Assay [5] can be described thus: qHTS assay to identify small molecule antagonists of the sonic hedgehog signaling (Shh) pathway - cell viability counter screen (AID 1259367). Note: nearly all actives have a fitted effect of over 55% in size. Note: potency is the fitted concentration of half-maximal effect. The method, boiled down: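 Seed 3T3 Gli1-Luc cells at 2,000 per well; incubate 4 hr; add compound in DMSO, then conditioned medium; incubate at 37C with 5% CO2; add CellTiter-Fluor after 23 hr; read fluorescence 1 hr later.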

A short description of assay [6]: qHTS assay to identify small molecule agonists of the sonic hedgehog signaling (Shh) pathway (AID 1259368; calls by dose curve;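 note: NIH/3T3-derived 3T3Gli1-Luc cells carrying a stable Gli1-driven firefly luciferase reporter; series mostly up to about 92 µM; nearly all actives have a fitted effect of over 15% in size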). The method, boiled down: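 Steps: seed 3T3 Gli1-Luc cells, incubate 4 hr at 37 C, pin-transfer compounds in DMSO alongside a positive control, incubate 24 hr, add luciferase detection reagent, wait 30 min at room temperature, read luminescence.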
Assay [7] is described as follows: qHTS assay to identify small molecule antagonists of the sonic hedgehog signaling (Shh) pathway (AID 1259369; calls by dose curve; note: nearly all actives have a fitted effect of over 45% in size; note: potency is the fitted concentration of half-maximal effect). The method in brief: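 Inhibition of Shh signalling is measured as reduced Gli1-response-element firefly luciferase output in an NIH/3T3-derived stable reporter clone stimulated with conditioned medium for 24hr.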
Assay [8] addresses Estrogen receptor beta (Homo sapiens) (UniProt Q92731). Kind of assay: qHTS assay to identify small molecule agonists of the estrogen receptor beta (ER-beta) signaling pathway (AID 1259377; active = well fitted activation curve with a large enough effect in the signal ratio in the repeat runs, not every such curve was filed as active; the % refers to the signal ratio). The method in brief:
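Read-out: beta-lactamase FRET fluorescence. Cell line: ER-beta-UAS-bla HEK293T in 2% charcoal-stripped FBS. Exposure: 16 hr at 37C. Substrate step: 2 h at room temperature.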

The target is the same in assay [9]. The assay is described as follows: qHTS assay to identify small molecule antagonists of the estrogen receptor beta (ER-beta) signaling pathway (AID 1259378; active = well fitted inhibition curve with a large enough effect in the signal ratio in the repeat runs, not every such curve was filed as active; the % refers to the signal ratio; note: potency is the fitted concentration of half-maximal effect). The method in brief:
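ER-beta-UAS-bla HEK293T cells in 2% charcoal-stripped FBS medium treated with compound plus 1nM final 17-beta-estradiol for 16 hr at 37C. Beta-lactamase reporter read by FRET substrate fluorescence after 2 hours at room temperature.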

Assay [10] in a line: qHTS assay to identify small molecule agonists of the androgen receptor (AR) signaling pathway in the presence of an antagonist - cell viability counter screen (AID 1259379). Note: nearly all actives have a fitted effect of over 25% in size. Note: potency is the fitted concentration of half-maximal effect. The method, boiled down:
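Fluorescence from CellTiter-Fluor, added after 15 hr and read 1 hr later, gave cell viability. Cells were MDA-kb2 exposed to compounds (15 concentrations) in the presence of 3.0uM nilutamide at 37C, 0% CO2.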

A short description of assay [11]: qHTS assay to identify small molecule agonists of the estrogen receptor beta (ER-beta) signaling pathway - cell viability counter screen (AID 1259380). Note: nearly all actives have a fitted effect of over 30% in size. Note: potency is the fitted concentration of half-maximal effect. The method, boiled down: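 Same-well viability counter screen. Cells: ER-beta-UAS-bla HEK293T, plated 6 hr before compound, in 2% charcoal-stripped FBS. Compound exposure 16 hr, 37C; viability by CellTiter-Glo luminescence after 30 min at room temperature.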

Assay [12] can be described thus: qHTS assay to identify small molecule antagonists of the estrogen receptor beta (ER-beta) signaling pathway - cell viability counter screen (AID 1259382). Note: nearly all actives have a fitted effect of over 55% in size. Note: potency is the fitted concentration of half-maximal effect. The method, boiled down: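 Following a 6 hr plating period, HEK293T cells carrying a UAS-driven beta-lactamase reporter under ER-beta control received compounds and 1nM E2 (final). After 16 hr at 37C and 2 hr substrate loading, CellTiter-Glo luminescence indicated viability.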

The nature of assay [13]: qHTS assay to identify small molecule agonists of the estrogen receptor alpha (ER-alpha) signaling pathway in the presence of an antagonist - cell viability counter screen (AID 1259386).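 Note: cells exposed to compounds for 22 h at 37 °C before the viability read; nearly all actives have a fitted effect of over 30% in size.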 Note: potency is the fitted concentration of half-maximal effect. The method in brief: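 Cells are starved of estrogens for 5 days in charcoal-stripped serum, seeded for 24hr and co-treated with ICI-182,780 (10.0nM final) and test compounds. After 22hr at 37C, viability is read as CellTiter-Fluor fluorescence.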

Assay [14] in a line: qHTS assay to identify small molecule phospholipidosis (PLD) inducers (AID 1259344; active = well fitted curve in the direction sought with a large enough effect; an effect the other way counts as inactive or inconclusive; note: potency is the fitted concentration of half-maximal effect). The method in brief: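 Quantitative HTS in HepG2: compound plus LipidTOX Red dye for 24 h, paraformaldehyde fixation with Hoechst 33342, widefield high-content imaging; amiodarone as positive and DMSO as negative control.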
Assay [15] addresses Thyrotropin receptor (Homo sapiens) (UniProt P16473). The assay is described as follows: qHTS assay to identify small molecule antagonists of the thyroid stimulating hormone receptor (TSHR) signaling pathway (AID 1259385; calls by dose curve; note: nearly all actives have a fitted effect of over 20% in size; note: potency is the fitted concentration of half-maximal effect). The method in brief: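 TSHR-HEK293 cells (800/well) plated 18 h, then compounds with Ro20-1724 and TSH at 1.5 ng/mL final, 30 min at room temperature. cAMP quantified by HTRF (cAMP-d2/anti-cAMP-cryptate, 1 h); 15 concentrations in triplicate.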

The nature of assay [16]: qHTS assay to identify small molecule agonists or antagonists of the thyroid stimulating hormone receptor (TSHR) signaling pathway - wild type cell line counter screen (AID 1259384; calls by dose curve). The method, boiled down: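 Wild-type Hek293 cells, 800/well, 18 h at 37C, then compound with Ro20-1724 for 30 min RT. cAMP by HTRF (cAMP-d2/anti-cAMP cryptate), 1 h RT, fluorescence read. 15 concentrations, triplicates.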

Structures are written as SMILES. Several values for one entry are separate records, joined by “and”; a condition that tells them apart may be missing. Identical values can stand only once. Results filed as inconclusive are left out. Where a structure was tested more than once in an assay, its records may differ in their call. Activity calls are given as the source filed them. Unless noted, calls come from the whole dose curve; as a rule, active = well fitted curve in the direction sought with a large enough effect in the repeat runs; inconclusive = weak or mixed curves; inactive = no such curve, though single readings can be large; an effect the other way counts as inactive or inconclusive.

Chain of Estrogen receptor beta (Homo sapiens) (Q92731 whole entry, looked up): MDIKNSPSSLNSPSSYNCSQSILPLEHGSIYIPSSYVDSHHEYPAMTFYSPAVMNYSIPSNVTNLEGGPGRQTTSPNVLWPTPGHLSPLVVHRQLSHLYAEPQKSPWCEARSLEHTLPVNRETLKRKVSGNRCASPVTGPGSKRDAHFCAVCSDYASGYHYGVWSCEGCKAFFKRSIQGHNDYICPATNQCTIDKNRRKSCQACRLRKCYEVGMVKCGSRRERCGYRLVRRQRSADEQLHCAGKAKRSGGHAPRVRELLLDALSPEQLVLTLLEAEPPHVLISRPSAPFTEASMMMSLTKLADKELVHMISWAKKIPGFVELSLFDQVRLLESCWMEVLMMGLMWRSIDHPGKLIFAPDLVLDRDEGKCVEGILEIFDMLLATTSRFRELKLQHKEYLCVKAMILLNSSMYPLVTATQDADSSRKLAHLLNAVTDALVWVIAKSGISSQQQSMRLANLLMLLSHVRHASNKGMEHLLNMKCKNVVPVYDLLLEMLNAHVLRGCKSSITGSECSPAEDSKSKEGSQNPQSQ
Chain of Thyrotropin receptor (Homo sapiens) (P16473 whole entry, looked up): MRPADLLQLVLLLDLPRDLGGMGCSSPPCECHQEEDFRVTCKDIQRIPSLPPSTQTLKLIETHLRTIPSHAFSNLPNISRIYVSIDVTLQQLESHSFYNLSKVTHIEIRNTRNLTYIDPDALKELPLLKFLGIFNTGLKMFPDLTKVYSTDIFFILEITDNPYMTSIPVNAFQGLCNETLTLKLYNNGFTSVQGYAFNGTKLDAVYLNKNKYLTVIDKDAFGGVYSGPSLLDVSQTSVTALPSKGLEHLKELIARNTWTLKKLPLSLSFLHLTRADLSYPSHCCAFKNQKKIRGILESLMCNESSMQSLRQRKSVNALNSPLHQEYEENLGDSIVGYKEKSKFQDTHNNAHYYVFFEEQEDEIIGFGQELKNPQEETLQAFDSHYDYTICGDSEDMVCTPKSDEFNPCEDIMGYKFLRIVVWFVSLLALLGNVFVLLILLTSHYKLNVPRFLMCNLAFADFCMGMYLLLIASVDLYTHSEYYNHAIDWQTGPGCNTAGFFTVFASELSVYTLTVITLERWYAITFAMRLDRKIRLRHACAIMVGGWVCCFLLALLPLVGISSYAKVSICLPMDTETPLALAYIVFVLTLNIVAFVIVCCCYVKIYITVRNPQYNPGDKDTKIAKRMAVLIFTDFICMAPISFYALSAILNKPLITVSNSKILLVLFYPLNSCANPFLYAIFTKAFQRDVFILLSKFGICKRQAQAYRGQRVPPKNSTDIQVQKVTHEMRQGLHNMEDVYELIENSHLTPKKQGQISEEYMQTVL

For `Cc1ccc2c(c1)C(=O)OC2=O`, the Potency entry in assay [1], in [2], in assay [4], in [5], in [6] and in [7] was “inactive” each time. Also, the Potency result in assay [8], in assay [9], in [10], in assay [11], in assay [12] and in assay [13] was “inactive” in each case. The result in assay [3] was inactive.

Regarding `C=C[C@H]1CN2CC[C@H]1C[C@@H]2[C@@H](O)c1ccnc2ccc(OC)cc12`, the Potency result in assay [1], in assay [14], in assay [2], in [4], in assay [5] and in assay [10] was “inactive” throughout. For the same compound, the Potency result in assay [11], in [12] and in assay [13] was “inactive” in each case. In assay [3], the outcome was inactive.

Turning to `CN(C)CCCN1c2ccccc2Sc2ccc(Cl)cc21`, the Potency in assay [1] was 61.1 µM (active); in assay [14] it was 3.16 µM (active); in [4], 30.6 µM (active) and 23.7 µM (active); in assay [5], 61.1 µM (active); in assay [7], 13.7 µM (active) and inactive; in assay [9] it was 30.6 µM (active) and 21.1 µM (active). For the same compound, the Potency in assay [10] is 61.1 µM (active); in [11], 19.3 µM (active) and 16.8 µM (active); in [12] it was 27.3 µM (active) and 18.8 µM (active); in assay [15], 26.6 µM (active). Further, the outcome in [3] was inactive. Also, the Potency entry in assay [6], in assay [8] and in [13] was “inactive” each time.

For the compound `CCCCCCCCCCC(CO)CCCCCCCC` (stereo unspecified), the Potency result in assay [1], in [14], in assay [2], in [4], in assay [5] and in assay [6] was “inactive” in each case. Besides, the Potency entry in assay [7], in [10], in assay [11], in assay [12], in [16] and in assay [15] was “inactive” each time. Also, the Potency result in [13] is “inactive”. Further, the compound was classed as inactive in assay [3].

For `CC(C)[C@@H]1CC[C@@H](C)CC1=O`, the Potency entry in assay [1], in assay [14], in [4], in assay [5], in assay [6] and in assay [10] was “inactive” throughout. The Potency result in assay [11], in assay [12], in assay [15] and in [13] was “inactive” throughout. For the same compound, the call in assay [3] was inactive. Moreover, in assay [7], the Potency is 24.3 µM (active) and inactive.

With `C[N+](C)(C)CCO`, the Potency result in assay [1], in assay [14], in [2], in assay [4], in assay [5] and in assay [6] was “inactive” throughout. For the same compound, the Potency result in assay [10], in assay [11], in assay [12], in assay [16] and in assay [15] was “inactive” throughout. Besides, the compound was called inactive in assay [3].

Regarding `CN1CCOCC1`, the Potency entry in [1], in [4], in [5], in assay [6], in [7] and in assay [8] was “inactive” throughout. Moreover, the Potency entry in [9], in assay [10], in [11], in assay [12] and in assay [13] was “inactive” each time. In assay [3], the outcome was inactive.

`C=C[C@H]1CN2CC[C@H]1C[C@H]2[C@H](O)c1ccnc2ccc(OC)cc12`: the Potency result in [1], in assay [14], in assay [2], in assay [4], in assay [5] and in [10] was “inactive” each time. Moreover, the Potency entry in assay [11], in assay [12] and in assay [13] was “inactive” each time. Moreover, in [3], the call was inactive.

As to `Nc1ccc(N)c(Cl)c1`, the Potency entry in assay [1], in [6] and in [10] was “inactive” throughout. For the same compound, the call in [3] was inactive. In addition, the Potency in assay [4] was 61 µM (active); in [7], 15.4 µM (active); in [11], 61 µM (active) and 61.1 µM (active); in assay [12] it was 68.5 µM (active) and 61.1 µM (active); in assay [13] it was 61.1 µM (active).
